Source: the supplement of paper PMC10849652
The full data set covers some 7,900 targets. This sample favours those with a hit. About 0.6% of all pairs of compound and target were hits. Values without a mark were called inactive.

Assays:
Test in all cases: log2 fold change, soluble protein after heating vs DMSO (PISA); higher = thermal stabilisation; K562 cells, 10 uM, 30 min; active = over 0.2 and 3.5 SD of the protein, either way, in both replicates (recomputed)
[1] = compound: COC1=CC=C(C=C1)CN2C=CC3=C2C=C(C=C3)C(=O)NO
Summary of the method: (§1)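 K562 cells at 2×10^6 cells/mL were exposed to 10 μM compound for 30 min, then aliquots were heated for 3 min across 48°C-58°C, pooled, and extracted in PBS containing 0.5% NP-40 at 4°C. The supernatant after 21,000xg for 90 min was taken as soluble protein and measured by TMTpro 16plex LC-MS/MS with channel sums equalised. Thermal stability is reported relative to control samples, with values from duplicates. Fold changes are given on a log2 scale.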

filanesib = compound: CON(C)C(=O)N1N=C(c2cc(F)ccc2F)S[C@@]1(CCCN)c1ccccc1 [filanesib]
Summary of the method: as §1

zotarolimus = compound: CO[C@H]1C[C@@H]2CC[C@@H](C)[C@@](O)(O2)C(=O)C(=O)N2CCCC[C@H]2C(=O)O[C@H]([C@H](C)C[C@@H]2CC[C@H](n3cnnn3)[C@H](OC)C2)CC(=O)[C@H](C)/C=C(\C)[C@@H](O)[C@@H](OC)C(=O)[C@H](C)C[C@H](C)/C=C/C=C/C=C/1C [zotarolimus]
Summary of the method: as §1

idasanutlin = compound: COc1cc(C(=O)O)ccc1NC(=O)[C@@H]1N[C@@H](CC(C)(C)C)[C@](C#N)(c2ccc(Cl)cc2F)[C@H]1c1cccc(Cl)c1F [idasanutlin]
Summary of the method: as §1

alisertib = compound: COc1cc(Nc2ncc3c(n2)-c2ccc(Cl)cc2C(c2c(F)cccc2OC)=NC3)ccc1C(=O)O [alisertib]
Summary of the method: as §1

[2] = compound: COc1cc2nc(-c3cc(F)ccc3O)nc(N[C@@H]3CNC[C@H]3C(C)(C)O)c2cc1OC
Summary of the method: as §1

gefitinib = compound: COc1cc2ncnc(Nc3ccc(F)c(Cl)c3)c2cc1OCCCN1CCOCC1 [gefitinib]
Summary of the method: as §1

[3] = compound: COc1cccc2cc(-c3nc([C@H]4CC[C@H](C(=O)O)CC4)n4ncnc(N)c34)[nH]c12
Summary of the method: as §1

lapatinib = compound: CS(=O)(=O)CCNCc1ccc(-c2ccc3ncnc(Nc4ccc(OCc5cccc(F)c5)c(Cl)c4)c3c2)o1 [lapatinib]
Summary of the method: as §1

pictilisib = compound: CS(=O)(=O)N1CCN(Cc2cc3nc(-c4cccc5[nH]ncc45)nc(N4CCOCC4)c3s2)CC1 [pictilisib]
Summary of the method: as §1

Sequence of UniProt Q13422 (Q13422 whole entry, looked up): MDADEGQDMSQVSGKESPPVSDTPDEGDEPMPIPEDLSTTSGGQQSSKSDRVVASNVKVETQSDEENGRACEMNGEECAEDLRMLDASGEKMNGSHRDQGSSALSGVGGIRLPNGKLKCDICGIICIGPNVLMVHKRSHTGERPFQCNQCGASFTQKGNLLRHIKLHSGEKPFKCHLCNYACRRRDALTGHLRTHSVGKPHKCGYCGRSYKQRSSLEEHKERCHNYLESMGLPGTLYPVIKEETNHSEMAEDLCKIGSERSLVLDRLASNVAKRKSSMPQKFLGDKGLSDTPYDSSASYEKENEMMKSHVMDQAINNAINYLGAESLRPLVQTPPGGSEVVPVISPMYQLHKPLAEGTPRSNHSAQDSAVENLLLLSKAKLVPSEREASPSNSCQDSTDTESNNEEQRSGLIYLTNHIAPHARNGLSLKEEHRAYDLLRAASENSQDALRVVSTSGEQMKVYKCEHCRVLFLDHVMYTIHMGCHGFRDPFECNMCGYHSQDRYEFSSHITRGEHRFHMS
Sequence of UniProt Q32MZ4 (Q32MZ4 whole entry, looked up): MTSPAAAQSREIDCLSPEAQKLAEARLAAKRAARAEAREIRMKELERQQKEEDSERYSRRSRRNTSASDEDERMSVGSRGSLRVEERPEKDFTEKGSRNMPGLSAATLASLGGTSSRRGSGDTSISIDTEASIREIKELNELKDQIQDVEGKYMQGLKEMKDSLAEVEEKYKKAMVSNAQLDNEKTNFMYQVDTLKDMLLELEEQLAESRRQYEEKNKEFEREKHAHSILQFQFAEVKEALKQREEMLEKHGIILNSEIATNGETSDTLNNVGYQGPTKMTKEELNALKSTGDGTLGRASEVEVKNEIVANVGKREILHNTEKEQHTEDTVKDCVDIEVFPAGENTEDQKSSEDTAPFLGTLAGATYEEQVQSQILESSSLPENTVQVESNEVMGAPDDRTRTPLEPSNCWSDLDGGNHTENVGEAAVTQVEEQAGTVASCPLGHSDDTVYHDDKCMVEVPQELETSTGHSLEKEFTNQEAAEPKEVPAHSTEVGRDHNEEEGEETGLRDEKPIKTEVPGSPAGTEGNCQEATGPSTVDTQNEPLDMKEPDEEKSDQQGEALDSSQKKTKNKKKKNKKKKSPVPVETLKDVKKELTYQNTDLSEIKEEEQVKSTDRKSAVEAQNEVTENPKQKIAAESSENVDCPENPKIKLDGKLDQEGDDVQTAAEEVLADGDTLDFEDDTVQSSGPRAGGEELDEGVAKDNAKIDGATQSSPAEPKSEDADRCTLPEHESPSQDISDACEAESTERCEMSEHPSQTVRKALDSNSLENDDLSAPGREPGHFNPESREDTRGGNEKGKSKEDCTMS
Sequence of UniProt Q9H1H9 (Q9H1H9 whole entry, looked up): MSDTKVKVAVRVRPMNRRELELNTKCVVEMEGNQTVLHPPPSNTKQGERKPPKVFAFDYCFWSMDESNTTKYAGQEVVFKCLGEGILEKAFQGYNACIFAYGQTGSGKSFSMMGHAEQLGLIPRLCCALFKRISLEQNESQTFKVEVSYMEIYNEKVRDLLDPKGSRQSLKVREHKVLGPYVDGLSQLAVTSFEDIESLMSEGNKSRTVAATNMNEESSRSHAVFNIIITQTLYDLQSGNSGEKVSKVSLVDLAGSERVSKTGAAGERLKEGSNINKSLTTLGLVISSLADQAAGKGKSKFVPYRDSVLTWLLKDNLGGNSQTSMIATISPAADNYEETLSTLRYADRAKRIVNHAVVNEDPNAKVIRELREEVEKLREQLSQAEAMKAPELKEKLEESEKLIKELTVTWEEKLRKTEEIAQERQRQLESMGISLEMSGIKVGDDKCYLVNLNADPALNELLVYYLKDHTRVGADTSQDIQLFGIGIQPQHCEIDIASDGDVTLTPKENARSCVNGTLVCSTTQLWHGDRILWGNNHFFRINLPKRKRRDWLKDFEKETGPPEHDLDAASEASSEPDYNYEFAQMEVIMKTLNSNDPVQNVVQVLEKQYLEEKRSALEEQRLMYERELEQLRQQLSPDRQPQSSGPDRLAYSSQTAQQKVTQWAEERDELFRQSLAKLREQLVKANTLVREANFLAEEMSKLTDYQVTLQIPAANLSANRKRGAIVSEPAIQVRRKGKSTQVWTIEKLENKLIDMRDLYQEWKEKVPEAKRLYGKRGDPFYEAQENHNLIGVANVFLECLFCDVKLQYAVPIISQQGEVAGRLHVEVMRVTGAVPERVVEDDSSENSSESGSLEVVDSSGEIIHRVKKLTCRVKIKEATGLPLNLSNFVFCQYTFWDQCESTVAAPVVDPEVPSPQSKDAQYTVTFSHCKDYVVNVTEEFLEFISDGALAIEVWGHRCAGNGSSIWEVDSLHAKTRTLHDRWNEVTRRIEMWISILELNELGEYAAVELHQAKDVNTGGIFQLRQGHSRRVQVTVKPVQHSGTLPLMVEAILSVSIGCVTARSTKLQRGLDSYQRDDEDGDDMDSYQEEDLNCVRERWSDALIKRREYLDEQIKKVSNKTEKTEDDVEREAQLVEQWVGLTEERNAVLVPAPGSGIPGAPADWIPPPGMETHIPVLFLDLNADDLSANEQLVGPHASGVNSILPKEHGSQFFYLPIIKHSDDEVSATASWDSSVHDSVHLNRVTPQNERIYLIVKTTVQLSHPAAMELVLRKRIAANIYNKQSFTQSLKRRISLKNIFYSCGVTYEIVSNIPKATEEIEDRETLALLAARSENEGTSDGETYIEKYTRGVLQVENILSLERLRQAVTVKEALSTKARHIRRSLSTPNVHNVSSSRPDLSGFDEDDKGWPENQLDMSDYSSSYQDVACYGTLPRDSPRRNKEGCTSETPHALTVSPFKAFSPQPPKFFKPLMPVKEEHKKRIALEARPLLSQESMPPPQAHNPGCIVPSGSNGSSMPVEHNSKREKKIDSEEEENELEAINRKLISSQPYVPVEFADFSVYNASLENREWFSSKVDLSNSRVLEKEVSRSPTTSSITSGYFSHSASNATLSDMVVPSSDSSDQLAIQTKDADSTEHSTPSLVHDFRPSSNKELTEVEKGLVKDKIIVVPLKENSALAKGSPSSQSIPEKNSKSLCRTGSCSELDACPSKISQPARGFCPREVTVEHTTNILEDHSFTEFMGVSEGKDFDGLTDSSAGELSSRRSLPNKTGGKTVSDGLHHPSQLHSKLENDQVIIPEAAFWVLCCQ
Sequence of UniProt Q96GX5 (Q96GX5 whole entry, looked up): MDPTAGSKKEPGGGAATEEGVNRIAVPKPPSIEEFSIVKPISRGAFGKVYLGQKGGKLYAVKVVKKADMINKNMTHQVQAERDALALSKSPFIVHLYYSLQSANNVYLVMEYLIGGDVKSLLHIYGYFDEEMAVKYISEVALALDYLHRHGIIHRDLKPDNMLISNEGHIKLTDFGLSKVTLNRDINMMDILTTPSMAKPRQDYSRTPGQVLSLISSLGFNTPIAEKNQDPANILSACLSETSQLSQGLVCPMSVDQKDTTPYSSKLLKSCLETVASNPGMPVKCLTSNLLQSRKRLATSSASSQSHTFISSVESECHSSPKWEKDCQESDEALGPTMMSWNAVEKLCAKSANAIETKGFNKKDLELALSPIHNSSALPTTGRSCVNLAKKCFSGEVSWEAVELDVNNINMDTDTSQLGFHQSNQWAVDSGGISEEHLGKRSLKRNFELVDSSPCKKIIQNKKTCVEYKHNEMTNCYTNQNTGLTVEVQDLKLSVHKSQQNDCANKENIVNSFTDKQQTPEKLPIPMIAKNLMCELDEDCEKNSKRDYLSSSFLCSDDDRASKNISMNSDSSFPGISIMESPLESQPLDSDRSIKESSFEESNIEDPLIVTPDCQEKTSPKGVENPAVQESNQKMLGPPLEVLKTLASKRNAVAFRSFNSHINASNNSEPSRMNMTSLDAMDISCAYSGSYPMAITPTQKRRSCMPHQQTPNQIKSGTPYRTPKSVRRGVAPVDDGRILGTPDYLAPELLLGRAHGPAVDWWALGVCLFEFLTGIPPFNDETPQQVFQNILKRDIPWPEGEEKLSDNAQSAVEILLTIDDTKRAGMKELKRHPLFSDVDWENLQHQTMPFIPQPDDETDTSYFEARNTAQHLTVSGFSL
Sequence of UniProt Q8TDD5 (Q8TDD5 whole entry, looked up): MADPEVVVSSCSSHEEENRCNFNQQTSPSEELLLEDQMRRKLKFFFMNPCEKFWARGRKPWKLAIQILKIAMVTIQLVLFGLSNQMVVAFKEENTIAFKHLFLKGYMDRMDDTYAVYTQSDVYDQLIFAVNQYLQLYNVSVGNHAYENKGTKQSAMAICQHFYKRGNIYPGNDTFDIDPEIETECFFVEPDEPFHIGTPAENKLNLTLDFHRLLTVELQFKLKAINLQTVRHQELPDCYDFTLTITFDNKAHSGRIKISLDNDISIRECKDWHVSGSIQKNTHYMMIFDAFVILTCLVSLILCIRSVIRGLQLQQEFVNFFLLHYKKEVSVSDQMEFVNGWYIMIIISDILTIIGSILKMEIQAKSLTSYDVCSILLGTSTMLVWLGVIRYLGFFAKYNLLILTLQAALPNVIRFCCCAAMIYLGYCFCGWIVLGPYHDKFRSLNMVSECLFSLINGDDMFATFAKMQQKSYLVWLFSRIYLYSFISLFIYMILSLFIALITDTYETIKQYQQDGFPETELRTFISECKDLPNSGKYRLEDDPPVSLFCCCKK
Sequence of UniProt P28300 (P28300 whole entry, looked up): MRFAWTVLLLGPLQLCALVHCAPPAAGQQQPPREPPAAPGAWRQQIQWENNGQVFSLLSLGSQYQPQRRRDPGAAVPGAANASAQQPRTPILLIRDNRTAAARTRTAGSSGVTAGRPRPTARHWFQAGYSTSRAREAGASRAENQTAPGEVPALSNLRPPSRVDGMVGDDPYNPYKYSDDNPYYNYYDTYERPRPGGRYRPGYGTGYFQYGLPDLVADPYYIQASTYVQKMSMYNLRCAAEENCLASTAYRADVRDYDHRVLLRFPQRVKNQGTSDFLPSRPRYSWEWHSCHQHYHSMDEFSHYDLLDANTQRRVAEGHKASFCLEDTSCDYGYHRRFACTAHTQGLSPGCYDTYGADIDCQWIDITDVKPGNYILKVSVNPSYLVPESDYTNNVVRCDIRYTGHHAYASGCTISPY

Row | Target | log2 fold change [1] | log2 fold change (filanesib) | log2 fold change (zotarolimus) | log2 fold change (idasanutlin) | log2 fold change (alisertib) | log2 fold change [2] | log2 fold change (gefitinib) | log2 fold change [3] | log2 fold change (lapatinib) | log2 fold change (pictilisib)
1 | JMJD6 isoform 3 (UniProt Q6NYC1) | -0.061 | -0.039 | 0.03 | 0.019 | 0.013 | -0.088 | 0.059 | -0.021 | -0.016 | 0.039
2 | IL10RB (UniProt Q08334) | -0.161 | 0.299 |  | -0.008 |  | 0.048 | 0.088 |  | 0.011 | 0.025
3 | LENG8 (UniProt Q96PV6) | 0.205 | 0 | -0.061 | -0.151 | -0.149 |  | -0.056 | -0.016 |  | -0.002
4 | LUM (UniProt P51884) | -0.151 | 0.169 | 0 | -0.023 |  | -0.216 | 0.087 |  | 0.067 | 
5 | MED12 isoform 2 (UniProt Q93074) | 0.093 | 0.256 |  | 0.103 | 0.214 | -0.09 | 0.024 | 0.007 | 0.028 | -0.113
6 | MFSD8 (UniProt Q8NHS3) | -0.236 |  | -0.062 | -0.019 | 0.059 | -0.07 |  | 0.054 | 0.025 | 0.079
7 | MCM10 (UniProt Q7L590) | 0.303 | -0.192 |  |  | -0.097 | -0.103 | -0.014 | 0.1 | 0.204 | -0.118
8 | MASTL (UniProt Q96GX5) | 0.147 | -0.09 | 0.088 | 0.072 | -0.09 |  | -0.107 | -0.155 |  | 
9 | ITGA2B (UniProt P08514) | 0.004 | 0.086 | -0.065 | 0.138 |  | 0.074 | -0.086 |  | 0.033 | -0.589 (active)
10 | LAMP2 isoform 2 (UniProt P13473) | -0.049 |  | 0.022 | 0.017 | -0.105 | -0.027 | -0.039 | 0.09 | -0.104 | 0.075
11 | INTS5 (UniProt Q6P9B9) | -0.02 | -0.055 |  | 0.045 | -0.019 | -0.111 | -0.017 | -0.004 | 0.13 | 
12 | LGALS8 isoform 2 (UniProt O00214) | 0.202 | 0.264 | 0.053 | 0.182 | -0.021 |  |  | -0.278 |  | -0.183
13 | MAP4K4 isoform 3 (UniProt O95819) | -0.021 | 0.032 | 0.021 | 0.093 |  | -0.05 | 0.01 | 0.02 | -0.021 | -0.153
14 | MAPK7 (UniProt Q13164) | -0.066 |  |  | 0.003 |  |  |  |  |  | 0.108
15 | MED29 (UniProt Q9NX70) |  |  |  | 0.1 | -0.571 | -0.77 (active) | 0.058 | 0.115 | -0.028 | 
16 | MAP4K4 isoform 6 (UniProt O95819) |  | -0.018 | -0.162 |  |  |  | -0.028 | -0.179 |  | 
17 | LAPTM4B (UniProt Q86VI4) |  | 0.186 |  |  | -0.027 |  |  | 0.007 |  | 0.017
18 | MFAP3 (UniProt P55082) |  | -0.092 |  | 0.192 |  |  |  |  |  | 
19 | MAP4 isoform 5 (UniProt P27816) |  | -0.039 |  | -0.025 | 0.143 | -0.033 | -0.005 | -0.045 | 0.036 | 
20 | KXD1 (UniProt Q9BQD3) |  |  | 0.073 | -0.021 | -0.019 | 0.042 |  | 0.342 (active) | -0.054 | 0.063
21 | LPIN3 isoform 2 (UniProt Q9BQK8) |  | 0.006 | 0.011 | -0.075 | 0.022 | 0.111 | -0.029 | -0.01 | 0.022 | 0.147
22 | LOX (UniProt P28300) |  |  |  |  | -0.111 |  | -0.391 | 0.146 |  | 
23 | MFSD1 isoform 6 (UniProt Q9H3U5) |  | -0.123 | -0.108 | -0.01 | -0.035 | 0.019 | -0.021 | 0.181 | -0.026 | 0.055
24 | ITPRID2 (UniProt P28290) | 0 |  |  |  |  | 0.141 |  |  | -0.141 | 

Row | Target | log2 fold change [1] | log2 fold change (filanesib) | log2 fold change (zotarolimus) | log2 fold change (idasanutlin) | log2 fold change (alisertib) | log2 fold change [2] | log2 fold change (gefitinib) | log2 fold change [3] | log2 fold change (lapatinib) | log2 fold change (pictilisib)
25 | LEPROT (UniProt O15243) |  |  | -0.056 | 0.31 | -0.027 |  |  | 0.041 |  | -0.212
26 | KIF1B isoform 3 (UniProt O60333) |  |  |  |  | 0.251 |  |  | -0.037 |  | 
27 | IKZF1 (UniProt R9R4D9) | -0.167 |  | -0.192 |  |  | 0.084 |  |  | 0.037 | 0.059
28 | KIZ (UniProt Q2M2Z5) | -0.008 |  | 0.269 | -0.019 |  | -0.064 |  |  | 0.066 | -0.215
29 | LSR isoform 3 (UniProt Q86X29) |  | 0.188 | 0.115 |  | -0.011 | 0.041 |  | 0.033 | 0.073 | 
30 | KIF13A isoform 4 (UniProt Q9H1H9) |  | -0.684 | 0.03 | -0.081 |  |  |  |  |  | 
31 | IP6K1 (UniProt Q92551) |  | 0.037 | 0.151 | -0.044 | 0.042 | 1.11 (active) |  | 0.091 | 0.128 | 0.13
32 | MCOLN3 (UniProt Q8TDD5) |  |  |  |  | 0.058 | 0.068 | -0.04 | -0.035 | -0.02 | 0.044
33 | KLHL18 (UniProt O94889) |  | 0 | 0.022 | -0.048 | -0.068 | -0.048 | 0.057 | 0.038 | 0.071 | 0.09
34 | MAPRE3 isoform 2 (UniProt Q9UPY8) | 0.192 |  | 0.008 | 0.155 |  | -0.176 | -0.02 |  | -0.265 | 
35 | MAPK11 (UniProt Q15759) | -0.126 |  |  |  |  |  |  |  |  | 0.068
36 | KMT5A (UniProt Q9NQR1) |  | 0.976 (active) |  |  |  |  |  |  |  | 0.368
37 | MAGEA8 (UniProt P43361) | 0.061 |  | 0.108 | 0.002 |  | 0.057 | -0.069 |  | -0.032 | 0.145
38 | LSR (UniProt M0QZL9) |  | 0.168 |  |  |  |  |  |  |  | 
39 | IGFBP6 (UniProt P24592) |  |  | -1.03 (active) | 0.776 (active) |  |  |  |  |  | 
40 | LRRFIP1 isoform 4 (UniProt Q32MZ4) | -0.061 |  | 0.202 | 0.108 |  |  |  |  |  | -0.046
41 | LMBRD1 (UniProt Q9NUN5) |  | -0.39 (active) | 0.049 | 0.102 | -0.022 | -0.062 | 0 | 0.059 | -0.026 | -0.03
42 | ITM2C (UniProt Q9NQX7) |  | -0.275 | -0.047 | -0.061 |  | -0.12 | -0.092 |  | -0.045 | -0.149
43 | IKZF1 isoform 2 (UniProt Q13422) |  | -0.075 | 0.1 |  | 0.079 |  | -0.044 | -0.031 |  | 
44 | MARCHF3 (UniProt Q86UD3) |  | -0.272 |  |  |  | 0.027 | -0.195 |  | -0.033 | 
45 | IPP (UniProt Q9Y573) |  |  |  | 0.051 |  |  |  |  |  | 
46 | MFSD12 isoform 3 (UniProt Q6NUT3) |  | -0.197 | 0.024 | -0.097 |  |  |  |  |  | 0.069
47 | MAGED1 isoform 2 (UniProt Q9Y5V3) |  | 0.264 | 0.001 | 0.054 |  | -0.058 | 0.228 |  | 0.034 | 
48 | LIN52 (UniProt Q52LA3) |  |  |  |  | -0.924 (active) |  |  | 0 |  | 
